Myc binder: binders of human c-Myc, primary screen, biochemical, small molecule microarray, anti-His fluorescence | Myc proto-oncogene protein (Homo sapiens), P01106 | 1.5% of 17,000 active | AID 624141, 2012 | calls only | His-c-Myc binding;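 active means spot fluorescence over background with P-value below 7% in all four replicate spots, showing protein binding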
Target sequence (P01106 whole entry, looked up): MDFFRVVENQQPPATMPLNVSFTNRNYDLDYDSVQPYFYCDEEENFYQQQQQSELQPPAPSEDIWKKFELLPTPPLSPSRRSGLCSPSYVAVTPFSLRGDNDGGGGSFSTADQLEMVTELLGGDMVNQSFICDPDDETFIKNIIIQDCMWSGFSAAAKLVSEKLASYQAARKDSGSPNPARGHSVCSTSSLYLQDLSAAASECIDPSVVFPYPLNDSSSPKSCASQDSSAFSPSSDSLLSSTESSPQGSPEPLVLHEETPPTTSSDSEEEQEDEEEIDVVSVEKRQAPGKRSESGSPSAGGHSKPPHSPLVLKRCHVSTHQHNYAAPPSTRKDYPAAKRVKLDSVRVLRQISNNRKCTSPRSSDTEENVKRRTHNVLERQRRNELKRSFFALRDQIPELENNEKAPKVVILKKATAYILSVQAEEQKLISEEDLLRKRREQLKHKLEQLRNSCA
NFkB SMM: binders of NF-kB p50 subunit, primary screen, biochemical, small molecule microarray, anti-His fluorescence; anti-His fluorescence binding; 1.3% of 17,000 active; AID 624139, 2012; Nuclear factor NF-kappa-B p105 subunit (Homo sapiens), P19838; calls only;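 active means spot fluorescence over background significantly raised, with a chance value under 7% in all four replicate spots of the compound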;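 further: probe protein is his-tagged human p50 processed subunit at 1 µg/ml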
p53 mut binder: binders of human mutant p53, primary screen, biochemical, small molecule microarray, anti-GST fluorescence | calls only | AID 624136, 2012 | 0.4% of 17,000 active | small molecule microarray binding | mutant tumor protein p53 (GST-tagged), Homo sapiens;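 active means compounds whose four printed spots each glow above background more than chance allows, each with a p-value under 7%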
STAT3 binder: STAT3 binders, primary screen, biochemical, small molecule microarray, single point, set 2; Signal transducer and activator of transcription 3 (Homo sapiens), P40763; His-STAT3 binding, anti-His fluorescence; calls only; 0.2% of 17,000 active; AID 624138, 2012;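 active means compounds whose four printed spots each show fluorescence over background unusually high for their array block, chance value under 7%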
Calls only; – = inactive; + = active, no number. An excerpt weighted towards active compounds, which were near 2.4% of everything screened.

SMILES	Myc binder	NFkB SMM	p53 mut binder	STAT3 binder
C[C@@H]1CN([C@H](C)CO)C(=O)c2cc(NC(=O)c3ccncc3)ccc2O[C@@H](C)CCCCO[C@H]1CN(C)C	+	–	–	–
C[C@H](CO)N1C[C@H](C)[C@@H](CN(C)C(=O)Nc2ccc(F)cc2)Oc2ccc(NS(=O)(=O)c3ccc(Cl)cc3)cc2CC1=O	–	–	–	–
CC(=O)c1ccc(NC(=O)Cn2cnc3c(sc4nc5c(cc43)COC(C)(C)C5)c2=O)cc1	–	–	–	–
CCCN(C)C[C@H]1OCCCC[C@@H](C)Oc2ccc(NS(=O)(=O)c3ccc(OC)cc3)cc2C(=O)N([C@H](C)CO)C[C@H]1C	–	–	+	–
Cc1ccc2c(c1)c1nc3ccccc3nc1n2CCN1CCOCC1	+	–	–	–
Cc1oc(-c2cc(Cl)cc(Cl)c2)cc1C(=O)NCc1ccco1	–	–	–	–
O=C(CSc1nnc(-c2ccccc2O)n1-c1ccccc1)Nc1ccc(N2CCOCC2)cc1	–	–	–	–
O=C(/C=C/c1ccc(O)cc1)OC[C@H]1O[C@@H](O[C@@H]2OC=C[C@H]3[C@H](O)[C@@H]4O[C@]4(CO)[C@@H]23)[C@H](O)[C@@H](O)[C@@H]1O	–	–	–	–
Cn1c2ccccc2c2nnc(SCCN3CCCCC3)nc21	+	–	–	–
C[C@H]1CCCCO[C@H](CN(C)C(=O)C2CCCCC2)[C@@H](C)CN([C@@H](C)CO)C(=O)c2cc(NS(=O)(=O)c3ccccc3)ccc2O1	+	+	–	–
C[C@@H]1CN([C@H](C)CO)C(=O)Cc2cc(NS(=O)(=O)c3ccc(Cl)cc3)ccc2O[C@H]1CN(C)CC1CCCCC1	+	–	–	–
COc1ccc(C#Cc2ccc3c(c2)[C@]2(C(=O)N3)[C@H](c3ccc(O)cc3)N3[C@H](c4ccccc4)[C@H](c4ccccc4)OC(=O)[C@H]3[C@@H]2C(=O)N2CCCCCCC2)cc1	–	–	+	+
CNC[C@H]1Oc2ccc(NS(=O)(=O)c3cn(C)cn3)cc2CC(=O)N([C@H](C)CO)C[C@@H]1C	–	–	–	–
CC(C)NC(=O)N(C)C[C@@H]1OCCCC[C@@H](C)Oc2ccc(NC(=O)c3ccncc3)cc2C(=O)N([C@H](C)CO)C[C@H]1C	+	+	–	–
O=C(O)CCC(=O)Nc1ccc(Br)c2cccnc12	+	–	–	–
CCOC(=O)C1C(=O)C(=O)Nc2ccccc21 (configuration not stated)	–	–	–	–
C[C@@H]1CN([C@@H](C)CO)C(=O)c2cc(NS(=O)(=O)c3cccs3)ccc2O[C@@H](C)CCCCO[C@@H]1CN(C)C(=O)CCC(F)(F)F	–	+	–	–
CC(C)NC(=O)N(C)C[C@H]1OCCCC[C@H](C)Oc2ccc(NC(=O)c3ccncc3)cc2C(=O)N([C@H](C)CO)C[C@@H]1C	–	+	–	–
Cc1ccc(-c2cc(C(=O)NCCN3CCOCC3)c3cccc(C)c3n2)c(C)c1	–	–	–	–
Cc1ccc(-c2nnc(SCC(=O)c3cccc([N+](=O)[O-])c3)n2C)cc1	–	–	+	–
C[C@H]1CCCCO[C@@H](CN(C)C(=O)C2CCCCC2)[C@@H](C)CN([C@@H](C)CO)C(=O)c2cc(NS(=O)(=O)c3ccccc3)ccc2O1	–	–	–	–
CCOc1ccccc1CNCCN1CCOCC1	+	–	–	–
CC(C)NC(=O)N(C)C[C@H]1OCCCC[C@H](C)Oc2ccc(NC(=O)c3ccncc3)cc2C(=O)N([C@@H](C)CO)C[C@@H]1C	+	+	–	–
C[C@@H]1CN([C@@H](C)CO)C(=O)Cc2cc(NS(=O)(=O)c3ccc(Cl)cc3)ccc2O[C@@H]1CN(C)C(=O)Nc1ccc(F)cc1	+	+	–	–
C[C@H](CO)N1C[C@H](C)[C@H](CN(C)Cc2ccccc2)OCCCC[C@H](C)Oc2ccc(NS(=O)(=O)c3ccccc3)cc2C1=O	–	–	+	–
SMILES	Myc binder	NFkB SMM	p53 mut binder	STAT3 binder
CC(C)CC(NS(=O)(=O)c1ccc(C(C)(C)C)cc1)C(=O)O (configuration not stated)	–	–	–	–
CCOC(=O)C1CCCCN1Cc1cc(OC)ccc1OC (configuration not stated)	+	+	–	–
Cc1cc(O)c(Cc2c(O)cc(C)c(C=O)c2O)c(O)c1C	–	–	–	–
CSc1ccc(C2CN3CCCC3c3ccccc32)cc1 (configuration not stated)	–	–	–	–
CSC(=O)OCC1=C[C@H](O)[C@@H]2C(C(=O)O)=CO[C@@H](OC3OC(CO)C(O)C(O)C3O)[C@H]12 (some centres not stated)	–	–	–	–
C[C@@H]1CCCCO[C@@H](CN(C)C(=O)CCC(F)(F)F)[C@H](C)CN([C@@H](C)CO)C(=O)c2cc(NS(=O)(=O)c3ccccc3)ccc2O1	+	+	–	–
CCN1CCN(C(=O)C2CCCN2S(=O)(=O)c2cccc3nsnc23)CC1 (configuration not stated)	–	–	–	–
CNC[C@@H]1Oc2ccc(NS(=O)(=O)c3cn(C)cn3)cc2CC(=O)N([C@H](C)CO)C[C@@H]1C	–	+	–	–
Cc1ccccc1NC(=O)Cn1cnc2sc(C)c(C)c2c1=O	–	–	–	–
CCOC(=O)CSc1nnc2c3ccccc3n(C)c2n1	–	–	–	–
CC1(C)O[C@H]2CC(=O)OC[C@@]23[C@H]1CC(=O)[C@@]1(C)C2=CC(=O)O[C@@H](c4ccoc4)[C@]2(C)CC[C@@H]13	+	+	–	–
C[C@H](CO)N1C[C@H](C)[C@H](CN(C)C(=O)C2CCCCC2)OCCCC[C@H](C)Oc2ccc(NS(=O)(=O)c3ccccc3)cc2C1=O	–	–	–	+
CC(C)NC(=O)N(C)C[C@@H]1OCCCC[C@@H](C)Oc2ccc(NC(=O)c3ccncc3)cc2C(=O)N([C@H](C)CO)C[C@@H]1C	–	–	–	–
Cc1ccc(CCC(=O)Nc2ccccc2)o1	–	–	–	–
C=C1C(=O)O[C@@H]2CC=C(CCC(C)O)C(C)C[C@@H]12 (some centres not stated)	–	–	–	–
C[C@H]1CCCCO[C@@H](CN(C)C(=O)CCC(F)(F)F)[C@@H](C)CN([C@@H](C)CO)C(=O)c2cc(NS(=O)(=O)c3ccccc3)ccc2O1	–	–	–	–
C[C@H](CO)N1C[C@H](C)[C@@H](CN(C)C(=O)CCC(F)(F)F)OCCCC[C@H](C)Oc2ccc(NS(C)(=O)=O)cc2C1=O	+	+	–	–
c1ccc2c(c1)[nH]c1nc(SCCN3CCCCC3)nnc12	+	–	–	–
O=C1O[C@@H](c2ccccc2)[C@@H](c2ccccc2)N2[C@@H](c3ccc(O)cc3)[C@]3(C(=O)Nc4ccc(C#CC5(O)CCCCCC5)cc43)[C@@H](C(=O)N3CCCCCCC3)[C@H]12	–	–	–	+

Compound activity deposited in PubChem by Broad Institute.
